# Reference: the supplement of paper PMC10681739
# Target: T1, ETS1 (UniProt P14921)
# T1 sequence: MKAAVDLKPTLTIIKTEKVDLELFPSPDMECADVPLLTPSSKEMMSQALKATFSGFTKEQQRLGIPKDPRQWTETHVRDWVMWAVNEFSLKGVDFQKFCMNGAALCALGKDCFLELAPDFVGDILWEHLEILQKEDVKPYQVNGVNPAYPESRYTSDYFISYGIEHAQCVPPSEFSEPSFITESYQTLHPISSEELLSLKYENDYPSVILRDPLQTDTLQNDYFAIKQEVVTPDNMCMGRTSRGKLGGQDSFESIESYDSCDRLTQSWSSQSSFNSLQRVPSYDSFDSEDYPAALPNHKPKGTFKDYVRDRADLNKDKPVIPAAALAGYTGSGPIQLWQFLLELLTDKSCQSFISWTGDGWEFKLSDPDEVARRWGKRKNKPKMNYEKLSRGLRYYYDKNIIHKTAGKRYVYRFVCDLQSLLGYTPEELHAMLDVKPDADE
# Test: TF binding intensity (PBM fluorescence), negative control probe (arbitrary fluorescence units); higher = stronger binding
# Experimental: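 gcPBM negative-control 36-bp genomic probes lacking TF binding sites. Each was incubated with recombinant human ETS1 or RUNX1 alone and detected by antibody fluorescence. Values are medians over replicate spots (4 spots for the ETS1-RUNX1 arrays, 3 for the ETS1-ETS1 array). The probes sit in constant array flanks that are not printed.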
row,Sequence,TF binding intensity
1,CACACACTAAATCTCTGTACTAAATGAAAGGTTGCT (protein concentration 10 nM),139
2,ACCTCATCGAAAGTCTCTCTGGAGGCTGAGTTTGTC (protein concentration 10 nM),123
3,TTTCTGTTTTGTTTTATTTTGTTTGTTTTTATTCTG (protein concentration 10 nM),128
4,AGACAGAAAAAGCCACAGCCGAGCGCCCAGCTGTGG (protein concentration 10 nM),95.8
5,GTTTGGCTTTCAGAGTGTGGTTTGGATTCCTAACAG (protein concentration 1 nM),450
6,TTATGAACTGTATCATGTGGTTTGAGTTTAATTTGG (protein concentration 1 nM),487
7,TTATAGGTGAGAGCTACCATGCCTGGTCCTATTTAA (protein concentration 10 nM),97.6
8,CAGAGGGGGCCTCTGGGGCAGCGGTGCTGGGAGCGG (protein concentration 10 nM),109
9,CTTTCTAAAGAGAAAAGCTCCTTTGTACCACGTGTC (protein concentration 10 nM),103
10,TTGTTACACTCCACGCTTTAGCTATTTGTTGCTACT (protein concentration 10 nM),120
11,AGGCCTCTGCTCTCCTGGAGCTCATGACAAGTAAAC (protein concentration 10 nM),118
12,TCCTGTAAGGACATTTTGTGCCTTCTCCCATGATGA (protein concentration 10 nM),97.8
13,CCGGCTGTCTCCTGCACCCAGGTAAGCAGCGGCGCT (protein concentration 10 nM),108
